The source of these data is publication PMC8159961, “Exploring protein hotspots by optimized fragment pharmacophores” (Nature Communications, 2021).

A number with no mark means an inactive call. No rule for the calls is given here.

Holding throughout (experiment): primary screen, binary call; higher = more effect of the substance
One test deals with Factor Xa (bovine, UniProt P00743). Also on record: screenings were carried out in duplicate in one independent experiment. The conditions noted are these: 200 µM. The method, then:
Protease inhibitory assays were performed in transparent microtiter plates in a final volume of 200 µL with the use of chromogenic substrates. The reaction rates in the absence and in the presence of the inhibitor were measured; screenings were carried out in duplicate in one independent experiment and Ki values were determined in triplicate in two independent experiments.

Another test concerns the target 5-HT6 receptor (human, UniProt P50406). Set-up: hit call from the mean of at least two separate experiments. The following applies: 10 µM.
The next test addresses 5-HT7b receptor (human, UniProt P34969). Set-up: hit call from the mean of at least two separate experiments. The conditions noted are these: 10 µM.

Factor Xa, sequence (P00743 41-180 limits assumed): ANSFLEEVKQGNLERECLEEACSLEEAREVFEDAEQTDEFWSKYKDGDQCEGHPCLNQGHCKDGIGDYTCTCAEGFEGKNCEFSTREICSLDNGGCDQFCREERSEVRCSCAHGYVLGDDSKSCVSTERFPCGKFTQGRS
Factor Xa, sequence (P00743 234-492 limits assumed): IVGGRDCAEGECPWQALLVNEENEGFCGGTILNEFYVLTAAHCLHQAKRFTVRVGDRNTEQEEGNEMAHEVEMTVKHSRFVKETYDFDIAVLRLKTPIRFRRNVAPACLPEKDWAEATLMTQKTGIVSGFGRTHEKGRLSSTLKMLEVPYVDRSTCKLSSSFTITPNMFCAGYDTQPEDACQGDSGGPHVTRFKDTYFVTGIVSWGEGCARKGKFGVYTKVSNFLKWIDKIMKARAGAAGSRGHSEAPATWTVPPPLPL
5-HT7b receptor, sequence (P34969 whole entry, looked up): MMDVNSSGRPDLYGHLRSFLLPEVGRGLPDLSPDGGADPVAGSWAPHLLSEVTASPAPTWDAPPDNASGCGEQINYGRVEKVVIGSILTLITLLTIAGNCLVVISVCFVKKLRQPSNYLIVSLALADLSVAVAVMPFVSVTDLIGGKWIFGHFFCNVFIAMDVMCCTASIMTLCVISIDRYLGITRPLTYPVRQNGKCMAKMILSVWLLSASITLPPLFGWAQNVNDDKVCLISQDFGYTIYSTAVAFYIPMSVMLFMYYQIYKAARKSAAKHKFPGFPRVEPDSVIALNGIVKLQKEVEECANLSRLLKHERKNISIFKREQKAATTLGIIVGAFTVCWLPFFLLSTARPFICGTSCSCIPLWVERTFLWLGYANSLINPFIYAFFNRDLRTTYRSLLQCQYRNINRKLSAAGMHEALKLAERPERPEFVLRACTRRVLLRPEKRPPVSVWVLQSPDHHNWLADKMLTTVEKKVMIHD
5-HT6 receptor, sequence (P50406 whole entry, looked up): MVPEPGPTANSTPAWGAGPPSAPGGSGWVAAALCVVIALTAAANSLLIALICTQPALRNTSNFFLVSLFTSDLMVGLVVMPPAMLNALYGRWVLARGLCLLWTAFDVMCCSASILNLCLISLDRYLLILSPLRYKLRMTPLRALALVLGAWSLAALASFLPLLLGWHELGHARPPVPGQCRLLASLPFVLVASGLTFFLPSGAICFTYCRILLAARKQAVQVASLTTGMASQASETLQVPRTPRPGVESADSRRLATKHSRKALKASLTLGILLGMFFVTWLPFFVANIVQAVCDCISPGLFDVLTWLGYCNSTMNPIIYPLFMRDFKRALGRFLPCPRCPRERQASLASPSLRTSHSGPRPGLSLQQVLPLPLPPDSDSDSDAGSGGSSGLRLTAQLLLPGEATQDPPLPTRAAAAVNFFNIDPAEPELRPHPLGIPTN

Take `CN1CC(=O)NC1=O`: the “Factor Xa” value in the test with Factor Xa was 0. Further, in the test with 5-HT6 receptor, the 5-HT6 is 0. Further, the 5-HT7 with 5-HT7b receptor was 0.
Consider `COc1ccc(C2=CCNCC2)cc1`, for which, in the test with Factor Xa, the “Factor Xa” value was 0. Also, the 5-HT6 with 5-HT6 receptor was 0. Further, the 5-HT7 with 5-HT7b receptor is 0.
In the case of `Clc1ccc2nnnn2n1`, the “Factor Xa” value with Factor Xa is 0. Further, the 5-HT6 in the test with 5-HT6 receptor was 0. In the test with 5-HT7b receptor, the 5-HT7 is 0.
For `O=C1NC(=O)/C(=C\c2cccs2)N1`, the “Factor Xa” value in the test with Factor Xa is 1 (active). Further, the 5-HT6 with 5-HT6 receptor was 0. For the same molecule, in the test with 5-HT7b receptor, the 5-HT7 was 0.
As to `C1=C[C@H]2O[C@@H]1c1ccccc12`, the “Factor Xa” value in the test with Factor Xa is 0. The 5-HT6 with 5-HT6 receptor was 0. Further, the 5-HT7 with 5-HT7b receptor is 0.
Turning to `O=C1CCCc2occc21`, the “Factor Xa” value with Factor Xa is 0. For the same molecule, the 5-HT6 with 5-HT6 receptor was 0. The 5-HT7 in the test with 5-HT7b receptor was 0.
Consider `c1ccc2sc(N3CCNCC3)nc2c1`, for which, in the test with Factor Xa, the “Factor Xa” value is 0. For the same molecule, the 5-HT6 in the test with 5-HT6 receptor was 0. In the test with 5-HT7b receptor, the 5-HT7 was 0.
For `COc1ccccc1N1CCNCC1`, the “Factor Xa” value in the test with Factor Xa was 0. Moreover, in the test with 5-HT6 receptor, the 5-HT6 is 1 (active). In addition, the 5-HT7 with 5-HT7b receptor was 1 (active).
Regarding `O=C(O)c1ccc(CN2CCOCC2)cc1`, the “Factor Xa” value with Factor Xa is 0. For the same molecule, the 5-HT6 in the test with 5-HT6 receptor was 0. For the same molecule, in the test with 5-HT7b receptor, the 5-HT7 is 0.
Regarding `Fc1ccc(CC2CCCNC2)cc1` (stereo not drawn), the “Factor Xa” value with Factor Xa was 0. Besides, the 5-HT6 with 5-HT6 receptor is 0. In the test with 5-HT7b receptor, the 5-HT7 was 0.
For `Brc1ccc(-c2ccon2)cc1`, the “Factor Xa” value with Factor Xa was 0. The 5-HT6 in the test with 5-HT6 receptor was 0. The 5-HT7 in the test with 5-HT7b receptor is 0.
Consider `CS(=O)(=O)c1ccc(N2CCNCC2)cc1`, for which the “Factor Xa” value with Factor Xa was 0. For the same molecule, in the test with 5-HT6 receptor, the 5-HT6 is 0. In addition, the 5-HT7 with 5-HT7b receptor was 0.
For `COc1ccccc1CC1CCNCC1.Cl`, in the test with Factor Xa, the “Factor Xa” value is 1 (active). The 5-HT6 in the test with 5-HT6 receptor is 1 (active). The 5-HT7 in the test with 5-HT7b receptor is 1 (active).
Consider `N[C@H]1c2ccccc2C[C@H]1CO`, for which the “Factor Xa” value in the test with Factor Xa is 0. In addition, in the test with 5-HT6 receptor, the 5-HT6 was 0. Moreover, the 5-HT7 with 5-HT7b receptor is 0.
As to `O=C1CSC(Nc2ccc(F)cc2)=N1`, the “Factor Xa” value with Factor Xa is 0. Further, the 5-HT6 with 5-HT6 receptor was 0. For the same molecule, the 5-HT7 with 5-HT7b receptor is 0.
With `Oc1ccccc1N1CCCCC1`, the “Factor Xa” value with Factor Xa is 1 (active). In the test with 5-HT6 receptor, the 5-HT6 is 1 (active). In the test with 5-HT7b receptor, the 5-HT7 was 0.
`O=C(O)c1cccc(Nc2ncccn2)c1`: the “Factor Xa” value with Factor Xa is 0. The 5-HT6 with 5-HT6 receptor is 1 (active). Further, the 5-HT7 in the test with 5-HT7b receptor was 0.
`N#CCCN1CCc2ccccc21`: the “Factor Xa” value with Factor Xa is 0. Further, the 5-HT6 with 5-HT6 receptor was 0. Further, in the test with 5-HT7b receptor, the 5-HT7 was 0.
With `Nc1nnc(-c2cccs2)[nH]1`, in the test with Factor Xa, the “Factor Xa” value is 0. The 5-HT6 with 5-HT6 receptor is 1 (active). For the same molecule, the 5-HT7 with 5-HT7b receptor was 0.
As to `Cn1c(CO)nc2ccccc21`, the “Factor Xa” value with Factor Xa is 0. The 5-HT6 in the test with 5-HT6 receptor was 0. The 5-HT7 in the test with 5-HT7b receptor was 0.
Regarding `FC1(F)CNCC(F)(F)O1`, the “Factor Xa” value in the test with Factor Xa was 0. Besides, the 5-HT6 in the test with 5-HT6 receptor is 0. Also, the 5-HT7 with 5-HT7b receptor was 0.
For `O=C1CCN(c2ccccn2)CC1`, in the test with Factor Xa, the “Factor Xa” value is 0. For the same molecule, in the test with 5-HT6 receptor, the 5-HT6 was 0. For the same molecule, the 5-HT7 with 5-HT7b receptor was 0.
Turning to `Fc1ccc2c(C3CCNCC3)c[nH]c2c1`, in the test with Factor Xa, the “Factor Xa” value is 0. Besides, the 5-HT6 in the test with 5-HT6 receptor is 1 (active). Besides, the 5-HT7 in the test with 5-HT7b receptor is 1 (active).
Regarding `NC(=O)N1CCC(C(=O)O)CC1`, the “Factor Xa” value in the test with Factor Xa was 0. For the same molecule, the 5-HT6 with 5-HT6 receptor is 0. Besides, the 5-HT7 with 5-HT7b receptor is 0.
Turning to `c1ccc2oc(C3CCCNC3)nc2c1` (stereo not drawn), the “Factor Xa” value with Factor Xa was 0. In addition, the 5-HT6 with 5-HT6 receptor was 0. Moreover, the 5-HT7 with 5-HT7b receptor was 0.
`CS(=O)(=O)Nc1ccc(C(=O)O)cc1`: the “Factor Xa” value with Factor Xa was 0. Also, in the test with 5-HT6 receptor, the 5-HT6 was 0. Further, the 5-HT7 with 5-HT7b receptor is 0.
As for `O=C1NC(=O)C2(CCc3ccccc32)N1` (stereo not drawn), the “Factor Xa” value with Factor Xa is 0. For the same molecule, in the test with 5-HT6 receptor, the 5-HT6 is 0. For the same molecule, in the test with 5-HT7b receptor, the 5-HT7 was 0.
Consider `CCN(CC)c1cccc(C)c1`, for which, in the test with Factor Xa, the “Factor Xa” value is 0. For the same molecule, in the test with 5-HT6 receptor, the 5-HT6 was 0. Further, the 5-HT7 with 5-HT7b receptor was 0.
Consider `O=C1CC(CSc2ccc(Cl)cc2)=NN1`, for which, in the test with Factor Xa, the “Factor Xa” value is 0. Moreover, the 5-HT6 with 5-HT6 receptor was 0. In the test with 5-HT7b receptor, the 5-HT7 was 0.
On to `O=C(O)C1CCN(c2ncccn2)CC1`, for which the “Factor Xa” value with Factor Xa was 0. Further, the 5-HT6 in the test with 5-HT6 receptor was 0. The 5-HT7 with 5-HT7b receptor is 0.
With `CCn1cnc2ccccc21`, in the test with Factor Xa, the “Factor Xa” value was 0. For the same molecule, the 5-HT6 with 5-HT6 receptor was 0. Besides, in the test with 5-HT7b receptor, the 5-HT7 is 0.
For `O=C(CN1CCNCC1)c1ccccc1`, the “Factor Xa” value with Factor Xa was 0. In addition, in the test with 5-HT6 receptor, the 5-HT6 was 0. Further, in the test with 5-HT7b receptor, the 5-HT7 was 0.
As for `O=C(NC1CC1)c1ccccc1O`, the “Factor Xa” value with Factor Xa is 0. Moreover, in the test with 5-HT6 receptor, the 5-HT6 is 0. In addition, the 5-HT7 in the test with 5-HT7b receptor was 0.
As for `CCc1nccn1CC(=O)O`, the “Factor Xa” value with Factor Xa was 0. Besides, the 5-HT6 with 5-HT6 receptor is 0. The 5-HT7 with 5-HT7b receptor is 0.
As for `O=C(c1ccccc1F)N1CCNCC1`, in the test with Factor Xa, the “Factor Xa” value was 1 (active). The 5-HT6 in the test with 5-HT6 receptor is 0. Moreover, in the test with 5-HT7b receptor, the 5-HT7 was 0.
On to `Oc1cnc(-c2ccccc2)nc1`, for which the “Factor Xa” value in the test with Factor Xa was 0. Besides, in the test with 5-HT6 receptor, the 5-HT6 was 0. For the same molecule, the 5-HT7 with 5-HT7b receptor is 0.
As to `CC1CCc2sc(C(=O)O)cc2C1` (stereo not drawn), the “Factor Xa” value with Factor Xa is 0. In the test with 5-HT6 receptor, the 5-HT6 is 0. Besides, the 5-HT7 with 5-HT7b receptor is 0.
Turning to `CC(=O)c1ccc2c(c1)CCCN2`, in the test with Factor Xa, the “Factor Xa” value was 0. In addition, the 5-HT6 in the test with 5-HT6 receptor was 0. Moreover, the 5-HT7 with 5-HT7b receptor is 0.
As for `Cn1nc(C(F)(F)F)cc1O`, in the test with Factor Xa, the “Factor Xa” value is 0. Besides, the 5-HT6 with 5-HT6 receptor is 0. The 5-HT7 with 5-HT7b receptor is 0.
With `Nc1ccc(-c2ccccc2)cc1C(=O)O`, the “Factor Xa” value in the test with Factor Xa is 0. Moreover, the 5-HT6 in the test with 5-HT6 receptor was 0. For the same molecule, the 5-HT7 in the test with 5-HT7b receptor is 0.
As for `O=C(O)c1cnc(-c2ccccc2)s1`, the “Factor Xa” value with Factor Xa is 0. The 5-HT6 with 5-HT6 receptor is 0. Further, the 5-HT7 in the test with 5-HT7b receptor was 0.
Turning to `CCc1ccc(NC2=NCCCS2)cc1`, the “Factor Xa” value with Factor Xa is 0. Also, the 5-HT6 in the test with 5-HT6 receptor is 0. In addition, in the test with 5-HT7b receptor, the 5-HT7 was 0.
As to `Oc1nnc(-c2ccccc2)o1`, in the test with Factor Xa, the “Factor Xa” value was 0. Besides, in the test with 5-HT6 receptor, the 5-HT6 is 0. Further, the 5-HT7 in the test with 5-HT7b receptor was 0.
As to `O=c1[nH]c2c(s1)CCC2`, the “Factor Xa” value with Factor Xa was 0. Moreover, in the test with 5-HT6 receptor, the 5-HT6 was 0. In addition, in the test with 5-HT7b receptor, the 5-HT7 is 0.
On to `NCC1(c2ccccc2)CCOCC1`, for which, in the test with Factor Xa, the “Factor Xa” value was 0. The 5-HT6 with 5-HT6 receptor is 0. The 5-HT7 in the test with 5-HT7b receptor was 0.
In the case of `Cc1ccc(-c2ccc(O)cc2)cc1`, the “Factor Xa” value with Factor Xa was 0. In the test with 5-HT6 receptor, the 5-HT6 was 0. The 5-HT7 with 5-HT7b receptor is 0.
For `Oc1ccc(C2CCNCC2)cc1`, the “Factor Xa” value with Factor Xa was 0. For the same molecule, in the test with 5-HT6 receptor, the 5-HT6 was 0. Besides, in the test with 5-HT7b receptor, the 5-HT7 was 0.
`c1ccc2c(N3CCNCC3)ccnc2c1`: the “Factor Xa” value in the test with Factor Xa was 0. Also, the 5-HT6 with 5-HT6 receptor is 1 (active). In addition, the 5-HT7 with 5-HT7b receptor was 0.
For `N#Cc1ccc2ncsc2c1`, the “Factor Xa” value with Factor Xa is 0. For the same molecule, the 5-HT6 in the test with 5-HT6 receptor is 0. Also, in the test with 5-HT7b receptor, the 5-HT7 is 0.
On to `c1ccc(Nc2nncs2)cc1`, for which, in the test with Factor Xa, the “Factor Xa” value is 1 (active). Further, the 5-HT6 with 5-HT6 receptor was 0. Also, the 5-HT7 in the test with 5-HT7b receptor is 0.
Turning to `Cc1ccc(CCNc2ccccc2)cn1`, in the test with Factor Xa, the “Factor Xa” value is 0. Also, the 5-HT6 with 5-HT6 receptor is 0. Further, in the test with 5-HT7b receptor, the 5-HT7 is 0.
For `O=C1CCN(c2ccncc2)CC1`, in the test with Factor Xa, the “Factor Xa” value is 0. Further, the 5-HT6 with 5-HT6 receptor was 0. The 5-HT7 with 5-HT7b receptor is 0.
Take `O=C(c1ccccc1)N1CCC(CO)CC1`: the “Factor Xa” value with Factor Xa was 0. Besides, the 5-HT6 with 5-HT6 receptor is 0. In addition, the 5-HT7 with 5-HT7b receptor was 0.
On to `Cc1cc(N)no1`, for which the “Factor Xa” value with Factor Xa is 0. In the test with 5-HT6 receptor, the 5-HT6 is 0. Besides, in the test with 5-HT7b receptor, the 5-HT7 is 0.
Consider `COc1cccc(NC2=NCCCCC2)c1`, for which, in the test with Factor Xa, the “Factor Xa” value was 0. For the same molecule, the 5-HT6 with 5-HT6 receptor was 0. Also, in the test with 5-HT7b receptor, the 5-HT7 was 0.
On to `Cc1cc(C)c2c(=O)[nH]n(C)c2n1`, for which, in the test with Factor Xa, the “Factor Xa” value is 0. In the test with 5-HT6 receptor, the 5-HT6 is 0. In the test with 5-HT7b receptor, the 5-HT7 is 0.
For `O=C(CN1CCCC1)c1ccccc1Cl`, the “Factor Xa” value with Factor Xa is 0. Besides, the 5-HT6 with 5-HT6 receptor is 0. The 5-HT7 with 5-HT7b receptor was 0.
On to `NC(c1ccccc1)c1ccccc1`, for which the “Factor Xa” value in the test with Factor Xa was 0. The 5-HT6 with 5-HT6 receptor is 0. Further, the 5-HT7 with 5-HT7b receptor was 0.
For `O=C(c1ccncc1)N1CCNCC1`, the “Factor Xa” value with Factor Xa is 0. Also, the 5-HT6 with 5-HT6 receptor was 0. For the same molecule, in the test with 5-HT7b receptor, the 5-HT7 was 0.
In the case of `O=c1[nH]ncc2c1oc1ccccc12`, the “Factor Xa” value in the test with Factor Xa was 0. In addition, in the test with 5-HT6 receptor, the 5-HT6 is 0. The 5-HT7 with 5-HT7b receptor was 0.
